# In PubChem BioAssay (NCATS):
# Results filed as inconclusive are left out. Where a call stands in place of a potency, no number is given. Active and inactive are the calls of the source. The call rests on the fitted dose curve.
# Key:
# [1] = Primary qHTS for Huh7 cytotoxicity: counterscreen for inhibitors of MERS-S pseudotyped particle cell entry (AID 1479147); conditions: outcome: dose series up to 57.1 µM unless noted
# [2] = Primary qHTS for inhibitors of MERS-S pseudo-typed particle cell entry (AID 1479149); conditions: outcome: dose series up to 57.1 µM unless noted; further: nearly all actives have a fitted effect of over 60% in size; further: potency means the concentration at half of the fitted maximal effect
# [3] = Primary qHTS for Vero E6 cytotoxicity: counterscreen for inhibitors of SARS-S pseudo-typed particle cell entry (AID 1479150); conditions: outcome: dose series up to 57.1 µM unless noted
# [4] = Cytotoxicity counterscreen for inhibitors of SARS-CoV-2 cell entry (AID 1645845); conditions: outcome: dose series up to 57.1 µM unless noted; further: nearly all actives have a fitted effect of over 50% in size
# Method in brief: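 Expi293F/hACE2 cells seeded overnight; cpd pin-transferred in DMSO, 1 h preincubation, + media, 48 h 37 C 5% CO2; ATPLite 1step luminescence; normalized to cells and no cells.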
# [5] = Primary qHTS to identify inhibitors of SARS-CoV-2 cell entry (AID 1645846); conditions: SARS-CoV-2 pseudovirus cell entry assay, luminescence; activity change, negative = inhibition: at 57.1 µM (top of the series) unless noted; further: nearly all actives have a fitted effect of over 45% in size; further: potency means the concentration at half of the fitted maximal effect
# Method in brief: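 HEK293-ACE2 (Expi293F, stable hACE2), 1500 cells/well, o/n 37C; cpd 23 nL pin, 1 h; MLV-PP w/ SARS-CoV-2-S (Wuhan-Hu-1, Δ19 C-term); 48 h 37C; Bright-Glo luminescence; normalized vs S-PP and bald PP.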
structure (smiles),measurement,setting,value
CCN(CC)C(=O)[C@]1(c2ccccc2)C[C@H]1CN,Potency,[1],inactive
same,Potency,[2],inactive
same,Potency,[3],inactive
same,Potency,[4],inactive
CCC(C)C(C(=O)OCC[N+](C)(CC)CC)c1ccccc1 (stereo not drawn),Potency,[1],inactive
same,Potency,[2],inactive
same,Potency,[3],inactive
same,Potency,[4],inactive
COC(=O)[C@H]1[C@H]2C[C@@H]3c4[nH]c5cc(OC)ccc5c4CCN3C[C@H]2C[C@@H](OC(=O)/C=C/c2cc(OC)c(OC)c(OC)c2)[C@@H]1OC,Potency,[1],inactive
same,Potency,[2],inactive
same,Potency,[3],inactive
same,Potency,[4],inactive
same,"activity change, negative = inhibition",[5],-22.2% [at 19 µM]
COc1ccc(-c2c(Cl)ncn2-c2ccc(S(N)(=O)=O)cc2)cc1F,Potency,[1],inactive
same,Potency,[2],inactive
same,Potency,[3],inactive
same,Potency,[4],inactive
same,"activity change, negative = inhibition",[5],-27%
N=c1ccn2c(n1)O[C@@H]1[C@@H](O)[C@H](CO)O[C@@H]12,Potency,[1],inactive
same,Potency,[2],8.91 µM (active)
same,Potency,[3],inactive
same,Potency,[4],inactive
same,Potency,[5],2.51 µM (active)
CCC(=O)O[C@@H]1[C@@H](C)O[C@@H](O[C@H]2[C@H](N(C)C)[C@@H](O)[C@H](O[C@H]3[C@@H](CC=O)C[C@@H](C)[C@@H](OC(C)=O)/C=C/C=C/C[C@@H](C)OC(=O)C[C@@H](OC(=O)CC)[C@@H]3OC)O[C@@H]2C)C[C@]1(C)OC(C)=O,Potency,[1],inactive
same,Potency,[2],inactive
same,Potency,[3],inactive
same,Potency,[4],inactive
same,"activity change, negative = inhibition",[5],-16.2%
Cc1[nH]cnc1C[C@H]1CCc2c(C)c3ccccc3n2C1=O,Potency,[1],inactive
same,Potency,[2],inactive
same,Potency,[3],inactive
same,Potency,[4],inactive
same,"activity change, negative = inhibition",[5],-26.5%
Cc1oc(-c2ccccc2)nc1CCOc1ccc(CC2C(=O)NOC2=O)cc1 (stereo not drawn),Potency,[1],inactive
same,Potency,[2],inactive
same,Potency,[3],inactive
same,Potency,[4],inactive
same,"activity change, negative = inhibition",[5],-23.4%
Cc1nccn1CCC(C(N)=O)(c1ccccc1)c1ccccc1,Potency,[1],inactive
same,Potency,[2],inactive
same,Potency,[3],inactive
same,Potency,[4],inactive
same,"activity change, negative = inhibition",[5],-25.4%
CC(C)(C)NCC(O)c1ccc(O)c(CO)n1 (stereo not drawn),Potency,[1],inactive
same,Potency,[2],inactive
same,Potency,[3],inactive
same,Potency,[4],inactive
same,Potency,[5],inactive
NC(=O)c1ccc[n+]([C@@H]2O[C@H](COP(=O)([O-])OP(=O)(O)OC[C@H]3O[C@@H](n4cnc5c(N)ncnc54)[C@H](O)[C@@H]3O)[C@@H](O)[C@H]2O)c1,Potency,[1],inactive
same,Potency,[2],inactive
same,Potency,[3],inactive
same,Potency,[4],inactive
same,"activity change, negative = inhibition",[5],-19.8%
CC(C)CC(NC(=O)CNC(=O)C(Cc1ccc(O)cc1)NC(=O)C(CO)NC(=O)C(Cc1c[nH]c2ccccc12)NC(=O)C(Cc1cnc[nH]1)NC(=O)C1CCC(=O)N1)C(=O)NC(CCCN=C(N)N)C(=O)N1CCCC1C(=O)NCC(N)=O (stereo not drawn),Potency,[1],inactive
same,Potency,[2],inactive
same,Potency,[3],inactive
same,Potency,[4],inactive
same,"activity change, negative = inhibition",[5],-25.2%
COC1=C(C(=O)O)N2C(=O)[C@@H](NC(=O)[C@H](N)C3=CCC=CC3)[C@H]2SC1,Potency,[1],inactive
same,Potency,[2],inactive
same,Potency,[3],inactive
same,Potency,[4],inactive
same,"activity change, negative = inhibition",[5],-17.7%
CN(C)C(=O)NC1CCC(CCN2CCN(c3cccc(Cl)c3Cl)CC2)CC1 (stereo not drawn),Potency,[1],inactive
same,Potency,[2],inactive
same,Potency,[3],inactive
same,Potency,[4],inactive
same,"activity change, negative = inhibition",[5],-20.6% [at 27.1 µM]
CCCCCC(O)/C=C/[C@@H]1C(CCCCCCC(=O)O)C(=O)C[C@@H]1O (stereo partly drawn),Potency,[1],inactive
same,Potency,[2],inactive
same,Potency,[3],inactive
same,Potency,[4],inactive
same,"activity change, negative = inhibition",[5],-20.3%
CO[C@@H]1C[C@H](O[C@H]2[C@H](C)[C@H](O[C@@H]3O[C@@H](C)C[C@@H](N(C)C)[C@H]3OC(C)=O)[C@H](C)C[C@]3(CO3)C(=O)[C@H](C)[C@H](OC(C)=O)[C@H](C)[C@H](C)OC(=O)[C@@H]2C)O[C@H](C)[C@H]1OC(C)=O,Potency,[1],inactive
same,Potency,[2],inactive
same,Potency,[3],inactive
same,Potency,[4],inactive
same,"activity change, negative = inhibition",[5],-34.5%
NC(=O)[C@@H]1C[C@]2(NC(=O)NC2=O)c2cc(F)ccc2O1,Potency,[1],inactive
same,Potency,[2],inactive
same,Potency,[3],inactive
same,Potency,[4],inactive
same,"activity change, negative = inhibition",[5],-14.3%
CCOc1cc(C(CS(C)(=O)=O)N2C(=O)c3cccc(NC(C)=O)c3C2=O)ccc1OC (stereo not drawn),Potency,[1],inactive
same,Potency,[2],inactive
same,Potency,[3],inactive
same,Potency,[4],inactive
same,"activity change, negative = inhibition",[5],-21.8%
Cc1ccc(S(=O)(=O)O)cc1,Potency,[1],inactive
same,Potency,[2],inactive
same,Potency,[3],inactive
same,Potency,[4],inactive
same,"activity change, negative = inhibition",[5],-13.7%
CCC(=O)OC1(C(=O)CCl)C(C)CC2C3CC(F)C4=CC(=O)C=CC4(C)C3(F)C(O)CC21C (stereo not drawn),Potency,[1],inactive
same,Potency,[2],inactive
same,Potency,[3],inactive
same,Potency,[4],inactive
same,"activity change, negative = inhibition",[5],-5.75%
OCc1ccccc1,Potency,[1],inactive
same,Potency,[2],inactive
same,Potency,[3],inactive
same,Potency,[4],inactive
same,"activity change, negative = inhibition",[5],3.04%
O=C(OC[C@H]1O[C@@H](OC(=O)c2cc(O)c(O)c(O)c2)[C@H](O)[C@@H](OC(=O)c2cc(O)c(O)c(O)c2)[C@@H]1O)c1cc(O)c(O)c(O)c1,Potency,[1],inactive
same,Potency,[2],inactive
same,Potency,[3],inactive
same,Potency,[4],inactive
same,"activity change, negative = inhibition",[5],-1.77%
CC(C)(C)CC(C)(C)c1cc(Cc2cc(C(C)(C)CC(C)(C)C)cc(-n3nc4ccccc4n3)c2O)c(O)c(-n2nc3ccccc3n2)c1,"activity change, negative = cytotoxicity",[1],1.83% [at 5.34 µM] (inactive)
same,outcome,[2],inactive [at 5.34 µM]
same,"activity change, negative = cytotoxicity",[3],-1.1% [at 5.34 µM] (inactive)
same,outcome,[4],inactive [at 5.25 µM]
same,"activity change, negative = inhibition",[5],-28.1% [at 5.25 µM]
CCCC(=O)Nc1c(I)cc(I)c(CC(CC)C(=O)O)c1I (stereo not drawn),Potency,[1],inactive
same,Potency,[2],inactive
same,Potency,[3],inactive
same,Potency,[4],inactive
same,"activity change, negative = inhibition",[5],-27.1%
COc1cc(C[C@@H]2NCCc3cc(O)c(O)cc32)cc(OC)c1OC,Potency,[1],inactive
same,Potency,[2],inactive
same,Potency,[3],inactive
same,Potency,[4],inactive
same,"activity change, negative = inhibition",[5],-18.7%
CC(C)CCC[C@@H](C)[C@H]1CC[C@H]2[C@@H]3CC=C4C[C@@H](O)CC[C@]4(C)[C@@H]3CC[C@]12C,Potency,[1],inactive
same,Potency,[2],inactive
same,Potency,[3],inactive
same,Potency,[4],inactive
same,Potency,[5],inactive
CS(=O)(=O)OCCCNCCCOS(C)(=O)=O,Potency,[1],inactive
same,Potency,[2],inactive
same,Potency,[3],inactive
same,Potency,[4],inactive
same,"activity change, negative = inhibition",[5],-19.8%
